DT40 TDP1 no CPT – qHTS for Inhibitors of human tyrosyl-DNA phosphodiesterase 1 (TDP1): qHTS in cells in absence of CPT; DT40 Tdp1-/- hTDP1 cells, no CPT, ATP luminescence, 48 h; Potency, µM (top dose mostly 46.2 µM), hits mostly inhibitors; 420,000 tested, 15% active; AID 686978, 2013; also: nearly all actives have a fitted effect of over 55% in size
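Chicken DT40 Tdp1-/- cells complemented with human TDP1, screened without camptothecin (DMSO vehicle only), 400 cells/well. Compounds pin-transferred, cells incubated at 37 °C for at least 48 hr. Growth read as ATP-dependent luminescence (CellTiter-Glo, 30 min at RT).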
Gal4-VP16 FLuc – counter-screen for ROR gamma inhibitors: Gal4-VP16 reporter; Drosophila S2 Gal4-VP16 UAS-luciferase, luminescence, 20 h; Potency, µM (highest dose often 53.6 µM), hits mostly inhibitors; 310,000 tested, 3.5% active; AID 2546;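 also: Gal4-VP16 expression switched on by copper sulfate through the metallothionein promoter; nearly all actives have a fitted effect of over 50% in size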
12-LOX inh – inhibitors of human 12S-lipoxygenase ALOX12 | purified 12hLO, xylenol orange hydroperoxide absorbance | P18054 | Potency, µM (titrated, usually from 108 µM), most hits filed as inhibitors | 580,000 tested, 1.1% active | AID 1671190
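Purified human 12hLO at 150 nM in 25 mM Hepes, 0.01% Triton X-100, pH 7.0, preincubated 15 min at room temperature with compound. Reaction started with 40 uM arachidonic acid, 30 min at room temperature. Hydroperoxide measured by Fe-xylenol orange, 573/405 nm absorbance ratio.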
TDP1 cell CPT – DT40-hTDP1 cell growth loss with CPT; 420,000 tested, 12% active; chicken DT40 Tdp1-/-;hTDP1 cells + 20 nM CPT, ATP luminescence, 48 h; Potency, µM (top dose mostly 46.2 µM), most hits filed as inhibitors; also: nearly all actives have a fitted effect of over 55% in size
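Chicken DT40 Tdp1-/- cells stably complemented with human TDP1 were seeded at 400 cells/well in medium containing 20 nM camptothecin, exposed to pin-transferred compounds, and grown at 37 °C for at least 48 hr. Viability was read as ATP luminescence.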
ELG1 repair inh – inhibitors of ELG1-dependent DNA repair in HEK293T cells. 330,000 tested, 2.3% active. HEK293T ELG1-luciferase reporter, luminescence, 16 h; DNA damage induced by 5-fluorouridine. Potency, µM (top dose mostly 46.1 µM), hits mostly inhibitors; also: nearly all actives have a fitted effect of over 55% in size
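Reporter activity after DNA damage by 5-fluorouridine is monitored. Compound-treated cells incubate 16 hr at 37 °C, then ONE-Glo is added for 30 min before luminescence reading.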
RORgamma inh – ROR gamma (mouse) transcription inhibition | Drosophila S2 Gal4-RORgamma UAS-luciferase reporter, 20 h | AID 2551 | 310,000 tested, 5.4% active | Potency, µM (top dose mostly 53.6 µM), hits mostly inhibitors; also: nearly all actives have a fitted effect of over 60% in size
Target sequence (P51450 whole entry, looked up, the tested form may be a part): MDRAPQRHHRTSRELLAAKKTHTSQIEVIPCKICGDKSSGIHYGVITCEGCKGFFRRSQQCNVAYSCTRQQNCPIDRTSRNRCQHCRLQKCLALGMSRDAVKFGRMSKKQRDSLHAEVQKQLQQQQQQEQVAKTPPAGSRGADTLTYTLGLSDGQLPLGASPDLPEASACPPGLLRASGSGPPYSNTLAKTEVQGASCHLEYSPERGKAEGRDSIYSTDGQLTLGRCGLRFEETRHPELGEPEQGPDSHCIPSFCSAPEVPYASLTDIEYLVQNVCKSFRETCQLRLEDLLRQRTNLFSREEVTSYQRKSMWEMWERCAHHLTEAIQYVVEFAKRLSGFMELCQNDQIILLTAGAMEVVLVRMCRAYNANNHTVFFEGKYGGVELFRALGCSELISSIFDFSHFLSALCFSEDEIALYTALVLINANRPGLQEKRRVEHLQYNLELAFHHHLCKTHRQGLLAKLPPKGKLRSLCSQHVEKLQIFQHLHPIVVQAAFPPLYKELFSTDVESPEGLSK
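Stably transfected Drosophila Schneider cells are the test system, with ROR gamma fused to Gal4 and luciferase under UAS control; luminescence is read after 20 hr of 700 uM copper sulfate induction at ambient temperature.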
Large screens that a line does not name were inactive. Compounds with a hit are over-represented: about 15% of the library has one in this group of screens. Calls follow the shape of the dose curve; as a rule, active = well fitted curve in the direction sought with a large enough effect; inconclusive = small, poorly fitted or top-dose-only effect, or another doubt; inactive = no such curve, though single readings can be large; an effect the other way counts as inactive or inconclusive.

CCc1cccc(C)c1Nc1c(-c2ccc(N3CCOCC3)cc2)nc2ncccn12	DT40 TDP1 no CPT 23.1µM, 12-LOX inh inconclusive, TDP1 cell CPT 23.1µM (no result: Gal4-VP16 FLuc, ELG1 repair inh, RORgamma inh)
COc1ccc(OC(=O)c2cccc(OC)c2)cc1	none (no result: DT40 TDP1 no CPT, Gal4-VP16 FLuc, TDP1 cell CPT, ELG1 repair inh, RORgamma inh)
ClCc1csc(-c2ccccc2Cl)n1	DT40 TDP1 no CPT 18µM, 12-LOX inh inconclusive, TDP1 cell CPT 12µM
CCc1ccc(CNC(=O)c2noc(-c3ccc4c(c3)OCO4)n2)cc1	none (no result: DT40 TDP1 no CPT, Gal4-VP16 FLuc, TDP1 cell CPT, ELG1 repair inh, RORgamma inh)
CCOc1cc(C(=O)N2N=C(C)CC2(O)C(F)(F)F)ccc1OC(F)F (stereo not drawn)	none (no result: DT40 TDP1 no CPT, Gal4-VP16 FLuc, TDP1 cell CPT, ELG1 repair inh, RORgamma inh)
O=C(CN1CCN(S(=O)(=O)c2ccc(F)cc2)CC1)Nc1cc(C(F)(F)F)ccc1Cl	DT40 TDP1 no CPT inconclusive, TDP1 cell CPT 21µM, ELG1 repair inh 26µM, RORgamma inh inconclusive
COc1ccc(-c2noc(N3CCC(C(=O)N(C)c4ccccc4)CC3)n2)cc1	DT40 TDP1 no CPT 29µM, TDP1 cell CPT inconclusive
COc1ccc(-c2nn(-c3ccccc3C)cc2CN2C[C@@H](C)O[C@@H](C)C2)cc1F	none (no result: DT40 TDP1 no CPT, Gal4-VP16 FLuc, TDP1 cell CPT, ELG1 repair inh, RORgamma inh)
Cc1ccc2c(=O)cc(C(=O)Nc3cccc(Cl)c3)oc2c1	none (no result: DT40 TDP1 no CPT, Gal4-VP16 FLuc, TDP1 cell CPT, ELG1 repair inh, RORgamma inh)
COc1ccc(-n2nc(C)c(CCC(=O)N3CCOCC3)c2Oc2ccccc2F)cc1	none (no result: DT40 TDP1 no CPT, Gal4-VP16 FLuc, TDP1 cell CPT, ELG1 repair inh, RORgamma inh)
CSCCC(NC(=O)C1CCC(C)CC1)C(=O)OCC(=O)c1ccc(Cl)cc1 (stereo not drawn)	Gal4-VP16 FLuc 4µM
Fc1ccc(-c2cnc([C@@H]3COCCN3Cc3c[nH]c4ccccc34)[nH]2)c(F)c1	none (no result: DT40 TDP1 no CPT, Gal4-VP16 FLuc, TDP1 cell CPT, ELG1 repair inh, RORgamma inh)
C/C(=N\NC(N)=S)c1ccc(Cl)s1	DT40 TDP1 no CPT 4.61µM, Gal4-VP16 FLuc 5.01µM, 12-LOX inh inconclusive, TDP1 cell CPT 5.17µM, ELG1 repair inh inconclusive, RORgamma inh 1.41µM
O=C(c1ccc2ccccc2n1)N1CC(c2nnc(-c3ccncc3)o2)C2(CCOCC2)C1 (stereo not drawn)	none (no result: DT40 TDP1 no CPT, Gal4-VP16 FLuc, TDP1 cell CPT, ELG1 repair inh, RORgamma inh)
CC(C)(C)OC(=O)N1CCC(CC2CC(c3ccccc3)=NO2)(C(=O)O)CC1 (stereo not drawn)	none (no result: Gal4-VP16 FLuc, ELG1 repair inh, RORgamma inh)
CCNC(=O)NC(=O)C(C)OC(=O)c1c(C)c(CC)nc2ccccc12 (stereo not drawn)	none (no result: DT40 TDP1 no CPT, Gal4-VP16 FLuc, TDP1 cell CPT, ELG1 repair inh, RORgamma inh)
O=C(NCCc1ccccc1)c1ccc2c(c1)OCCCO2	Gal4-VP16 FLuc 0.631µM, 12-LOX inh inconclusive, ELG1 repair inh inconclusive, RORgamma inh 0.355µM
Brc1ccc2ncnc(NCc3ccccc3)c2c1	DT40 TDP1 no CPT 8.2µM, Gal4-VP16 FLuc inconclusive, TDP1 cell CPT 7.31µM, ELG1 repair inh 4.11µM, RORgamma inh inconclusive
COc1cccc2sc(Nc3nnc(-c4cccs4)o3)nc12	DT40 TDP1 no CPT 8.2µM, Gal4-VP16 FLuc 2µM, TDP1 cell CPT 3.66µM, ELG1 repair inh inconclusive, RORgamma inh 1.41µM
CNC(=O)c1cc[nH]c1C1CCCN(Cc2ccsc2)C1 (stereo not drawn)	none (no result: DT40 TDP1 no CPT, Gal4-VP16 FLuc, TDP1 cell CPT, ELG1 repair inh, RORgamma inh)
CC1CCN(C(=O)c2nn(C(C)C)c(=O)c3ccccc23)c2cc(Cl)ccc2S1 (stereo not drawn)	none (no result: DT40 TDP1 no CPT, Gal4-VP16 FLuc, TDP1 cell CPT, ELG1 repair inh, RORgamma inh)
Cc1cccc(C(=O)N(Cc2cccs2)C2CC2)c1	none (no result: DT40 TDP1 no CPT, Gal4-VP16 FLuc, TDP1 cell CPT, ELG1 repair inh, RORgamma inh)
S=c1[nH]nc(CSc2nc3ccccc3s2)n1C1CCCCC1	DT40 TDP1 no CPT inconclusive, Gal4-VP16 FLuc 1.3µM, 12-LOX inh inconclusive, TDP1 cell CPT inconclusive, RORgamma inh 0.2µM
COC(=O)c1cc(NC(=O)c2cccc([N+](=O)[O-])c2C)ccc1Cl	DT40 TDP1 no CPT 16.4µM

Bioassay records from PubChem BioAssay.
